We go through four compounds from PubChem BioAssay.

A short description of assay [1]: yeast TOR pathway RPL19A-GFP modulators, primary screen, cell-based, S. cerevisiae, multiplex flow cytometry (AID 1862; in the data active = percent of DMSO control GFP below about 86%;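 also: lower values mimic rapamycin by blocking the RPL19A rise seen in DMSO cells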). The note with it: S. cerevisiae RPL19A-GFP strain, flow cytometry fluorescence, 3 h; at 10 µM; stronger effect = lower value. On the technique in general: Flow cytometry measures light scatter and fluorescence of single cells or particles in a stream.
Assay [2] is described as follows: modulators of MEP2-GFP levels in yeast, primary screen, S. cerevisiae, multiplex flow cytometry (AID 1867;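 active = GFP response, as percent of the DMSO control, above the screen-wide mean plus 3 SD, about 139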;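 also: median GFP channel fluorescence of barcode-gated MEP2-GFP cells measured by flow cytometry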). Conditions: S. cerevisiae MEP2-GFP strain, 3 h, at 10 µM, stronger effect = higher value, 100% means same as DMSO wells.
Assay [3] is described as follows: modulators of CIT2-GFP expression in yeast, primary screen, S. cerevisiae, GFP fusion, multiplex flow cytometry (AID 1870;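 active = percent response above a set limit, the screen-wide mean plus 3 SD, cut at about 130% in these data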;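 also: barcoded CIT2-GFP strain pooled with four other GFP strains with rapamycin as positive control; median GFP fluorescence per well over plate mean of DMSO wells so 100% = DMSO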). Conditions: 3 h, at 10 µM, stronger effect = higher value.
Assay [4] is described as follows: modulators of LAP4-GFP expression in yeast, primary screen, S. cerevisiae, multiplex flow cytometry (AID 1873;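 active = GFP signal, as percent of the solvent control, above the screen mean plus 3 SD, about 149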). The note with it: 3 h, at 10 µM, stronger effect = higher value.
Assay [5] in a line: modulators of AGP1-GFP expression in yeast TOR pathway, primary screen, cell-based, multiplex flow cytometry, S. cerevisiae (AID 1887;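 active = GFP signal above the screen-wide mean plus 3 SD, that is over about 124.5% of the solvent control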;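 also: AGP1-GFP fusion strain of S. cerevisiae within a five-strain barcoded multiplex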). Conditions: 3 h, at 10 µM, stronger effect = higher value.
Assay [6] is described as follows: inhibitors of CD8+ T cell-vesicle binding, pilot screen, LFA-1/ICAM-1 modulator project, MLPCN validation set, flow cytometry (AID 2523;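 active = response below a set limit, under 55% cells CD8-positive and vesicle-bound, and CD8 cells' 90th-percentile brightness under 279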;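 as to vesicle binding response: mean PE anti-B7-1 fluorescence of CD8+ cells relative to row control; 100% = QL9-loaded vesicles with DMSO vehicle in the same plate row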). Conditions: 2C mouse CD8+ T cells, at 7 µM, stronger effect = lower value; double positive events: measured here: CD8+/vesicle+ event percentage.
Assay [7] concerns the target Integrin beta-1 (Homo sapiens) + Integrin alpha-4 (Homo sapiens) (UniProt P13612+P05556). The assay can be described thus: inhibition of HUTS-21 binding to VLA-4, pilot screen, VLA-4 allosteric modulator project, U937 cells, HUTS-21 mAb, flow cytometry, validation set (AID 2674).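 Also: antibody binding induced by the VLA-4 ligand LDV present at three times its Kd; 0% = LDV ligand with antibody and no compound and 100% = antibody without LDV.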 Conditions: HUTS-21 LIBS mAb binding, at 6.7 µM, stronger effect = higher value, binding induced by LDV ligand.

The nature of assay [8]: superoxide lowering in aged yeast cells, pilot screen, validation compound set (AID 2706;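 active = superoxide response below 65% of plate, a cut near 3 SD across the whole screen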;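 also: yeast exposed to compound for one week at 30 degrees C before staining; 100% = mean of all compound wells on the same plate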). The note with it: S. cerevisiae aging, superoxide DHE fluorescence; at 10 µM; stronger effect = lower value.
In assay [9] the target is Beta-adrenergic receptor kinase 1 (Homo sapiens) (UniProt P25098). The assay is described as follows: GRK2 binders displacing RNA aptamer, biochemical, validation, human GRK2, bead flow cytometry (AID 488806;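 active = aptamer binding inhibition above 30%, about 3 SD of noise from non-fluorescent compounds; inactive = inhibition at or below 30%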). Conditions: bead-bound GRK2, FAM-aptamer displacement, at 10 µM, stronger effect = higher value.
The target of assay [10] is Beta-2 adrenergic receptor (Homo sapiens) (UniProt P07550). The assay can be described thus: beta2AR agonists driving receptor internalization, pilot screen, cell-based, FAP fluorogen, flow cytometry, validation set (AID 504459;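 active = percent response above 42, roughly 3 SD of non-fluorescent test compounds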;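 also: agonist-driven loss of surface beta2AR via internalization measured by FAP dye flow cytometry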). Conditions: Am2.2-beta2AR cells, FAP surface receptor flow cytometry; at 10 µM; stronger effect = higher value.
Assay [11] has as its target AP-2 complex subunit beta (Homo sapiens) (UniProt P63010). The assay can be described thus: inhibitors of arrestin peptide binding to AP2, pilot screen, biochemical, validation set, GST-AP2 beads, flow cytometry (AID 504541;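 active = inhibition above 54%, about 3 SD of non-fluorescent compounds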;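 also: AP2 carries R879A mutation and is captured from E. coli lysate; bead-bound FITC arrestin peptide fluorescence measuring arrestin peptide binding to AP2; 0% = DMSO wells and 100% = excess unlabeled arrestin peptide control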). The note with it: FITC arrestin peptide, at 10 µM, stronger effect = higher value, AP2 beta2 appendage fragment, R879A mutant.
A short description of assay [12]: yeast V-ATPase proton transport modulators, S. cerevisiae, pHLuorin, HTS validation (AID 504600; in the data active = response above about 15%;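 also: plate controls were DMSO for no effect and reference compound for full effect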). Conditions: S. cerevisiae pHLuorin cytosolic pH, at 10 µM, stronger effect = higher value.
Assay [13] relates to anti-desmoglein-3 scFv antibody binding to human DSG3. The assay can be described thus: inhibitors of anti-DSG3 scFv binding to DSG3, pilot screen, biochemical, validation compound set, bead-based, flow cytometry (AID 588368;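 active = binding below the plate cutoff, the plate median minus 3 SD, with a reading above zero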;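 also: signal is the median channel fluorescence of bead-bound GFP antibody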). The note with it: Protein G beads, DSG3-Fc, scFv-GFP binding, at 10 µM, stronger effect = lower value.
Assay [14] in a line: inhibitors of fungal efflux pumps CDR1, CDR2, MDR1, pilot screen, validation compound set, multiplex, phenotypic (AID 588506;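 active = efflux inhibition above 0.42, the validation set average plus 4 SD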;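 also: Nile Red retained in cells so higher fluorescence means more efflux inhibition; 0 = negative control wells and 1 = enniatin B 25 µM full block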). Conditions: S. cerevisiae pump-expressing triplex, Nile Red efflux flow cytometry; at 10 µM; stronger effect = higher value; the pumps come from Candida albicans.
Assay [15] has as its target ATP-binding cassette sub-family B member 6 (Homo sapiens) (UniProt Q9NP58). The assay is described as follows: ABCB6 transporter inhibitors, pilot screen, K562-ABCB6 cells, flow cytometry, validation set (AID 588550;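 active = inhibition above the screen-wide mean plus 3 SD, about 51%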;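 also: 0% = DMSO wells and 100% = benzethonium chloride 70 µM positive control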). Conditions: K562-ABCB6 porphyrin accumulation, 1 h, at 10 µM, stronger effect = higher value.
Assay [16] is described as follows: promoters of myeloid differentiation in arrested cells, primary screen, cell-based, GFP/MAC1 double positive, flow cytometry, validation set (AID 588685;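 active = differentiation response of at least 50%, scaled between solvent and reference control, from cells with both markers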;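 also: compound exposure lasts four days before antibody staining and flow analysis; 0% = DMSO wells and 100% = 5 µM fulvestrant positive control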). The note with it: ER-HoxA9 marrow cells, stronger effect = higher value, normalized: vehicle 0, fulvestrant 100.

Results filed as inconclusive are left out. Active and inactive are the calls of the source.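 The calls were made as follows, unless noted: active = inhibition above 50%, about 3 SD of the validation set; inactive = the rest.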

The term inhibition denotes the change of the read-out against control, counted positive when it falls.

ATP-binding cassette sub-family B member 6 (Homo sapiens), sequence (Q9NP58 whole entry, looked up): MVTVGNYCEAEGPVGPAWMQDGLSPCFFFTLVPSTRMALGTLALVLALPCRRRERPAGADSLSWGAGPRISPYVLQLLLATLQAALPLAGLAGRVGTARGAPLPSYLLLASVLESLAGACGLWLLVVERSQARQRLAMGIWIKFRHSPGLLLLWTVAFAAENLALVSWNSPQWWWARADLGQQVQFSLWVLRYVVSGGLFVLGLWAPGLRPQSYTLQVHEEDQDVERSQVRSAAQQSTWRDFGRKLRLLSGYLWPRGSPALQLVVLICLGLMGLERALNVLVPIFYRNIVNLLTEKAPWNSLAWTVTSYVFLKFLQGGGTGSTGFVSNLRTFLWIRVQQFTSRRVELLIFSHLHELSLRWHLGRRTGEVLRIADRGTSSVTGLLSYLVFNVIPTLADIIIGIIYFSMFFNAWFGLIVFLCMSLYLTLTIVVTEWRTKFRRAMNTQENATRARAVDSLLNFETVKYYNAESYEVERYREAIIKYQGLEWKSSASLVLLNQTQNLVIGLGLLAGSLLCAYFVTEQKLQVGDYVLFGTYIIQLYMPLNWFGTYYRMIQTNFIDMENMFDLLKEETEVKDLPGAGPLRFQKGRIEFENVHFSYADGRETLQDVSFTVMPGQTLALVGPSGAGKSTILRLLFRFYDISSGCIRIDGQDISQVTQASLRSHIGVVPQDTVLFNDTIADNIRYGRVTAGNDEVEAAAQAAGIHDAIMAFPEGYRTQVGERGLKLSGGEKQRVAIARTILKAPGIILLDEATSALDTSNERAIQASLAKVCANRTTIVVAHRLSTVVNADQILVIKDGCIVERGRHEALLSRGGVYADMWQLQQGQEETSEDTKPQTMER
Beta-2 adrenergic receptor (Homo sapiens), sequence (P07550 whole entry, looked up): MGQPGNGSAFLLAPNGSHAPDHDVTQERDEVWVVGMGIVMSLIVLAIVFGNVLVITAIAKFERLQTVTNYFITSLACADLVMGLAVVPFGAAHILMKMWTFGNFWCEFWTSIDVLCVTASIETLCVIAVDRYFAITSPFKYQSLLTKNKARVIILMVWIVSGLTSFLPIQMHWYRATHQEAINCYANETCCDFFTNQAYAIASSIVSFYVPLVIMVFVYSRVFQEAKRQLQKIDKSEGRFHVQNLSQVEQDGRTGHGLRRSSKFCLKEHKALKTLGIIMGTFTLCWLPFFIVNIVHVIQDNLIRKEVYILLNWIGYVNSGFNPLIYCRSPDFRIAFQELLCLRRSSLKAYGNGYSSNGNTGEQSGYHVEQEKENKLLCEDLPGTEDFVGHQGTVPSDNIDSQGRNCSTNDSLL
Integrin beta-1 (Homo sapiens) + Integrin alpha-4 (Homo sapiens), sequence (P05556 whole entry, looked up): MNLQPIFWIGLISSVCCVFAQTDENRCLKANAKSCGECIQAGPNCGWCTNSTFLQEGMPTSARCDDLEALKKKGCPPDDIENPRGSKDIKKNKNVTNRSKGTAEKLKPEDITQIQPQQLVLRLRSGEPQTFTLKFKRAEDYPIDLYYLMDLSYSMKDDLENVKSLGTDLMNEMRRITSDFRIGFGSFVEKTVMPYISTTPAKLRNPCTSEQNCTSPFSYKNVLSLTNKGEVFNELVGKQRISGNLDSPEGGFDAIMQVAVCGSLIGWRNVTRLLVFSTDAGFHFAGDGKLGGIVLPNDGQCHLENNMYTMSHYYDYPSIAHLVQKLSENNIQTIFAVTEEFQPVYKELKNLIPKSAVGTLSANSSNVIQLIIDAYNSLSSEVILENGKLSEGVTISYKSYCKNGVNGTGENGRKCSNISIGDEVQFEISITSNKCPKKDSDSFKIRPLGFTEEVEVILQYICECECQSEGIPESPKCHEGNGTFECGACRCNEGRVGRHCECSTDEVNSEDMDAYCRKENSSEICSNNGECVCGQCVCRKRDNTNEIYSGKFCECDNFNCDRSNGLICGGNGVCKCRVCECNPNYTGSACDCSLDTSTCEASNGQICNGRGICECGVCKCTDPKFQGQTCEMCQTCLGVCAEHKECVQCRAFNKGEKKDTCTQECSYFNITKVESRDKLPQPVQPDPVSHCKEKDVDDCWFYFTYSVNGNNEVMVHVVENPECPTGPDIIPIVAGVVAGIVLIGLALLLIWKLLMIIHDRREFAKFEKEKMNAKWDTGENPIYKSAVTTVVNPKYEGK
Integrin beta-1 (Homo sapiens) + Integrin alpha-4 (Homo sapiens), sequence (P13612 whole entry, looked up): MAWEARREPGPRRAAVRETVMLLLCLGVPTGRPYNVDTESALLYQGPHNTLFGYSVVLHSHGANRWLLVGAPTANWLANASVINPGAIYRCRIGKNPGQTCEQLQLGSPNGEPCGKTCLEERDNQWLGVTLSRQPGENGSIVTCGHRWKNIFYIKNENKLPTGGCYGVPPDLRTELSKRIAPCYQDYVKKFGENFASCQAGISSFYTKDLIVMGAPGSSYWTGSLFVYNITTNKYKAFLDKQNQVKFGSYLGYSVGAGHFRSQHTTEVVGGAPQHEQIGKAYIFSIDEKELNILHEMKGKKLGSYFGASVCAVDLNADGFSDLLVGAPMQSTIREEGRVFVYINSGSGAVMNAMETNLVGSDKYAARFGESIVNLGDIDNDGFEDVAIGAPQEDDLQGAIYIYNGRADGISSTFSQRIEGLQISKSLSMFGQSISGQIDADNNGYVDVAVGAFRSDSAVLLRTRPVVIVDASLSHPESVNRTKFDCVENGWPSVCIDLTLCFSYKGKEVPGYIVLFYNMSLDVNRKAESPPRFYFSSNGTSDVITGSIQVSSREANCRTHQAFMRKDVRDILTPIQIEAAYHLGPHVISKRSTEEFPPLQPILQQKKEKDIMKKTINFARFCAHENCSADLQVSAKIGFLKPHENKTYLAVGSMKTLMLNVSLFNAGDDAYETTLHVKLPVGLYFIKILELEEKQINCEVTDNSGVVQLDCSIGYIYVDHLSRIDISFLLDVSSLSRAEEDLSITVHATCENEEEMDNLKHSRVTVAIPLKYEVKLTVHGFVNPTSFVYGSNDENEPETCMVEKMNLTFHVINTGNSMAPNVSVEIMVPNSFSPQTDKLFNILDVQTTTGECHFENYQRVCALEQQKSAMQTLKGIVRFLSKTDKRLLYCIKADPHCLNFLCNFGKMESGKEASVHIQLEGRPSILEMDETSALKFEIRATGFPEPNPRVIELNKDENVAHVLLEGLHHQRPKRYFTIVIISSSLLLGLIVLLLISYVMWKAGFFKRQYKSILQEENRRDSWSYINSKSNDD
Beta-adrenergic receptor kinase 1 (Homo sapiens), sequence (P25098 whole entry, looked up): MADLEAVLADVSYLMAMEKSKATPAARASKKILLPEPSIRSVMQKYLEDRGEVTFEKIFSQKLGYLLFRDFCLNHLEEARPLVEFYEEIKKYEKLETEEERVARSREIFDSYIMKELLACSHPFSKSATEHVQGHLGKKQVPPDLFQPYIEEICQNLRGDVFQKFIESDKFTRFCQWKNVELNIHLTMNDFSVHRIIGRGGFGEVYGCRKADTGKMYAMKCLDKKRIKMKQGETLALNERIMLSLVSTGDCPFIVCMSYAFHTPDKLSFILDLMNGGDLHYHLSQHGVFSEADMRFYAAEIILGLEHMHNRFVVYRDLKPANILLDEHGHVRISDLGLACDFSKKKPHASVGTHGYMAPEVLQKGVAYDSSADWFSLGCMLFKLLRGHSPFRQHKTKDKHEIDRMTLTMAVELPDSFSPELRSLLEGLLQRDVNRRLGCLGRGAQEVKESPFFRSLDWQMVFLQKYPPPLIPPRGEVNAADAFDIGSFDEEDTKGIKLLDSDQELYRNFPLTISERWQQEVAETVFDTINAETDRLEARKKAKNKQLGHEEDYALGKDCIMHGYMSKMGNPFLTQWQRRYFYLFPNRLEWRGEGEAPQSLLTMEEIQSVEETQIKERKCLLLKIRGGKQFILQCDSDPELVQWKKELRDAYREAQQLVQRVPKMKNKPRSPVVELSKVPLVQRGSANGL
AP-2 complex subunit beta (Homo sapiens), sequence (P63010 whole entry, looked up, the tested form may be a part, one chain of several): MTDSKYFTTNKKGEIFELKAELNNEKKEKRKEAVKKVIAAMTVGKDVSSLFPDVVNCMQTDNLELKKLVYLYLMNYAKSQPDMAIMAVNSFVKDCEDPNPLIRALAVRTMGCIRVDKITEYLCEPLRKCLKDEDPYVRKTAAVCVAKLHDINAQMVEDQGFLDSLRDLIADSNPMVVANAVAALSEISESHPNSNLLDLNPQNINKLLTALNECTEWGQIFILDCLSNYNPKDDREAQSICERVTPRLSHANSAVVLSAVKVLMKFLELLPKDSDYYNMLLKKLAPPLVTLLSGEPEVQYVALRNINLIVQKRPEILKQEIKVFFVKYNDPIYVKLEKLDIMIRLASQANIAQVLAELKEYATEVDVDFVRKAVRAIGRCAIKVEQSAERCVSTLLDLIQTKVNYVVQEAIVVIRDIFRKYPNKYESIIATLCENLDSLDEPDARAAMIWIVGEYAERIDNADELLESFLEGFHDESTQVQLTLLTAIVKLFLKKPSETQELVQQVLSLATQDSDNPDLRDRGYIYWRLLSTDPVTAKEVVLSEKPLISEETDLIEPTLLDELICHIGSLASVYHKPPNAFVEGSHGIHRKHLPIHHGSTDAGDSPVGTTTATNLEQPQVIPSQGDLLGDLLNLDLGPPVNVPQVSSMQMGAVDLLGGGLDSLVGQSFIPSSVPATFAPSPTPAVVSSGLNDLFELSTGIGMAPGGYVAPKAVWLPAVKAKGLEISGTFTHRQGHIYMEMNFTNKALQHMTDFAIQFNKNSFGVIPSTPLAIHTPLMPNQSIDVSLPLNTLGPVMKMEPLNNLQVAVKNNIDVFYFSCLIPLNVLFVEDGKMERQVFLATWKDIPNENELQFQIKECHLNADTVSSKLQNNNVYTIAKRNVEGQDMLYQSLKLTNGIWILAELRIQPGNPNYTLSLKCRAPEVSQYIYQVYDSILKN

With `O=C(NC(=S)N1CCCCC1)c1cccnc1`, the percent of DMSO control GFP in assay [1] is 102% (inactive). The GFP response vs DMSO in assay [2] is 95.1% (inactive); in assay [4], 108% (inactive). In [3], the percent response of DMSO control was 97.8% (inactive). In addition, in assay [5], the GFP response, % of DMSO was 99.4% (inactive). The double positive events in [6] stood at 60.8%. Moreover, the vesicle binding response in assay [6] is 95.6% (inactive). Also, the figures for the inhibition in assay [7], in assay [11] and in assay [15] were 11% (inactive), -15.4% (inactive) and -15% (inactive), respectively. The superoxide response (% of plate) in [8] was 89.9% (inactive). The aptamer binding inhibition in assay [9] is -3% (inactive). Further, the response in [10] is -0.16% (inactive); in assay [12], -2.13% (inactive). In addition, the binding (% of control) in [13] was 93.3% (inactive). For the same compound, the efflux inhibition (fraction of control) in assay [14] was -0.07 (inactive). Moreover, in assay [16], the differentiation response was 21.8% (inactive).

For the compound `O=c1cc(CN2CCN(c3cccc(Cl)c3)CC2)c2cc(O)c(-c3ccccc3)cc2o1`, the percent of DMSO control GFP in assay [1] is 93% (inactive). Moreover, the figures for the GFP response vs DMSO in assay [2] and in assay [4] were 133% (inactive) and 83.1% (inactive), respectively. The percent response of DMSO control in assay [3] was 102% (inactive). Also, in assay [5], the GFP response, % of DMSO is 92.8% (inactive). In assay [6], this compound showed a double positive events of 69.1%. The vesicle binding response in assay [6] was 265% (inactive). Moreover, the results for the inhibition in assay [7], in [11] and in [15] were 0.64% (inactive), -0.51% (inactive) and 11% (inactive), respectively. Further, the superoxide response (% of plate) in assay [8] was 113% (inactive). In [9], the aptamer binding inhibition was 0% (inactive). Moreover, the response is 6.6% (inactive) in assay [10] and -1.13% (inactive) in [12]. For the same compound, in assay [13], the binding (% of control) is 97.8% (inactive). The efflux inhibition (fraction of control) in assay [14] was -0.02 (inactive). Also, the differentiation response in assay [16] is -12.3% (inactive).

On to `COCc1cc(=O)[nH]c(/N=C(\N)Nc2ccc(Oc3ccccc3)cc2)n1`, for which the percent of DMSO control GFP in assay [1] was 96.9% (inactive). For the same compound, the GFP response vs DMSO was 118% (inactive) in assay [2] and 109% (inactive) in assay [4]. Moreover, the percent response of DMSO control in assay [3] is 83.4% (inactive). Moreover, the GFP response, % of DMSO in assay [5] is 97.8% (inactive). In assay [6], this compound displayed a double positive events of 60.6%. The vesicle binding response in assay [6] is 216% (inactive). In addition, the inhibition was -1.79% (inactive) in assay [7], -1.38% (inactive) in assay [11] and 12% (inactive) in assay [15]. Also, the superoxide response (% of plate) in assay [8] is 94.8% (inactive). Moreover, in assay [9], the aptamer binding inhibition was 2% (inactive). Besides, the response in assay [10] was 17.9% (inactive); in [12], -1.49% (inactive). The binding (% of control) in assay [13] was 99.3% (inactive). The efflux inhibition (fraction of control) in assay [14] is 0.01 (inactive). Further, the differentiation response in assay [16] is 10.4% (inactive).

`CC1(C)C(=O)OC(/C=C\c2ccccc2)C(C)(C)C1=O` (stereo not drawn): the percent of DMSO control GFP in [1] was 98.4% (inactive). Besides, the GFP response vs DMSO in [2] was 101% (inactive); in assay [4] it was 112% (inactive). For the same compound, the percent response of DMSO control in assay [3] is 95.7% (inactive). Besides, in assay [5], the GFP response, % of DMSO was 107% (inactive). This compound also had a double positive events in assay [6] of 64.8%. Further, in assay [6], the vesicle binding response was 160% (inactive). In addition, the inhibition in [7] was 1.44% (inactive); in [11], 6.83% (inactive); in assay [15], 3% (inactive). Also, in [8], the superoxide response (% of plate) was 80.2% (inactive). In addition, the aptamer binding inhibition in assay [9] is 6% (inactive). For the same compound, the values for the response in [10] and in [12] were -19.9% (inactive) and -6.88% (inactive), respectively. Besides, the binding (% of control) in assay [13] is 97.3% (inactive). In addition, the efflux inhibition (fraction of control) in assay [14] was -0.09 (inactive). Further, the differentiation response in [16] was 4.86% (inactive).
